Screen size: about 320,000 compounds; about 1,300 (0.41%) were called active. Roughly 3% stayed inconclusive and do not appear here. How the calls were made is not given here. These entries were drawn from the full list. Results with a measured potency or affinity are listed apart.
Assay: growth inhibition of non-replicating M. tuberculosis (AID 488890);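 further: plate controls were DMSO cells for no effect and high antibiotic wells for full effect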
Settings: Mycobacterium tuberculosis non-replicating, at 25 µM, stronger effect = higher value

SMILES | inhibition [%]
Cc1ccsc1C(=O)N1CCC(N2CCC(C(=O)NCC3CCCO3)CC2)CC1 (stereo unspecified) | 1.59
C[C@H](NC(=O)[C@@H]1CSC2c3ccccc3C(=O)N21)C(=O)NC1CCCC1 (stereo partly specified) | -7.65
CCc1ccc(OCC(=O)O/N=C(\N)c2ccncc2)cc1 | 35.7
COc1ccc(N2CCN(CC(O)COCc3ccccc3)CC2)cc1 (stereo unspecified) | -6.85
Cc1cc(NC(=O)CC#N)n(-c2nc3ccccc3[nH]2)n1 | -8.39
Cc1cc(Nc2nc3ccccc3[nH]c2=O)n(-c2ccccc2)n1 | 3.53
Cc1cc(F)ccc1NC(=O)c1cc(S(=O)(=O)N2CCCC2)cn1C | -14.1
O=[N+]([O-])c1ccc(-c2nc(-c3ccncc3)no2)cc1 | -0.83
O=[N+]([O-])c1cccc(-c2nc(-c3ccncc3)no2)c1 | 1.9
COc1ccc(Oc2cccc(Cl)c2CNC(=O)c2ccccc2C(=O)O)cc1 | 22.3
CC1=Nc2ccccc2/C1=C/c1sc(=O)n(CC(=O)N2CCCC2)c1O | 24
CC1=Nc2ccccc2/C1=C/c1c(O)n(C)c(=O)[nH]c1=O | 3.78
COc1ccc(NC(=O)CN(C)C(=O)c2ccccc2Sc2ncnc3sc(C)c(C)c23)cc1 | 19.2
CC(C)(C)C(=O)CN1C(=O)NC(c2ccccc2)(c2ccccc2)C1=O | 0.55
CCCCCOC(=O)C1=C(C)Nc2ncnn2C1c1cccs1 (stereo unspecified) | 21.8
COc1ccc(CNC(=O)[C@H](C)NC(=O)[C@@H]2Cc3ccccc3CN2)cc1 | 1.37
CC(OC(=O)CCCSc1nc2ccccc2s1)C(=O)NC(N)=O (stereo unspecified) | 68.6
CCNC(=O)NC(=O)C(C)OC(=O)CCCc1nc2ccccc2s1 (stereo unspecified) | 65.1
Cc1c(Cl)cccc1NC(=O)CSc1nncn1-c1cccnc1 | 2.49
O=c1cc(-c2ccccc2)[nH]c2ccccc12 | 14.9
O=c1nc(-c2ccccc2)c2ccccc2[nH]1 | -10.3
CC(C)CN(C(=O)Cn1nnc(-c2ccc(F)cc2)n1)C1CCS(=O)(=O)C1 (stereo unspecified) | 2.71
CCOC(=O)c1cc(-c2cccc([N+](=O)[O-])c2)n[nH]1 | -6.3
CCOC(=O)c1c(-c2cccc([N+](=O)[O-])c2)csc1N | 39.4

SMILES | inhibition [%]
COc1cccc(C(=O)Nc2ccc(-n3nncc3C(C)(C)C)cc2)c1 | 9.74
COc1cccc(-n2nnnc2SCC(=O)NC2CCCC2)c1 | 7.16
COc1cccc(Oc2nnnn2-c2ccccc2)c1 | 6.02
C=C(C(=O)Oc1ccccc1C(C)(C)C)c1ccccc1 | 36.4
COC(=O)c1ccc2c(=O)n(CCCCCC(=O)O)c(=O)[nH]c2c1 | -11.8
CC(NC(=O)COC(=O)c1ccccc1F)C1CC2CCC1C2 (stereo unspecified) | 71
CC(NC(=O)CCC(=O)c1ccc(F)cc1)C1CC2CCC1C2 (stereo unspecified) | 11.8
CC(NC(=O)c1ccc(F)cc1F)C1CC2CCC1C2 (stereo unspecified) | 77.7
CC(NC(=O)c1cccc(S(=O)(=O)N(C)C)c1)C1CC2CCC1C2 (stereo unspecified) | -2.47
O=C(C1CCCN(S(=O)(=O)c2cccc3nsnc23)C1)N1CCN(c2ccccn2)CC1 (stereo unspecified) | 16.4
CCCCN(C(=O)NCCCCCCNC(=O)N(CCCC)C1CCS(=O)(=O)C1)C1CCS(=O)(=O)C1 (stereo unspecified) | -10.6
COc1ccc(CC(=O)OCc2nnc(-c3ccccc3)o2)cc1 | 66.7
COc1cccc(C(Nc2ccccn2)c2oc(CO)cc(=O)c2O)c1 (stereo unspecified) | 8.94
CCOC(=O)c1cccc(NC(=O)COc2ccc([N+](=O)[O-])cc2)c1 | 73.8
CNC(=O)CO/N=C/c1ccc(N(C)C)cc1 | 3.3
CC(C)CNC(=O)c1cccc(NC(=O)COc2cccc([N+](=O)[O-])c2)c1 | 16.2
CC(=O)c1cccc(NC(=O)COc2ccccc2)c1 | 54.2
O=C(COc1ccccc1)Nc1cccc(-c2nnc(-c3ccccc3)o2)c1 | 15.8
O=C(COc1ccc(CO)cc1)Nc1ccc(F)cc1 | -2.12
CC(=O)Nc1cccc(OCC(=O)Nc2ccc(F)cc2)c1 | -6.82
CC(=O)Nc1ccc(/C=N/OCC(=O)Nc2ccc(C)cc2)cc1 | 31.8
Cn1c(N)c(C(=O)COC(=O)Cc2ccc(Br)cc2)c(=O)n(C)c1=O | 3.86
O=C(Cc1ccc(F)cc1)N1CCC(CC2CC(c3cccc(Br)c3)=NO2)(C(=O)NCC2CCCCC2)CC1 (stereo unspecified) | 37
COc1ccc(-n2c(C)c(C)c3c(NCCCO)ncnc32)cc1 | -0.92

SMILES | inhibition [%]
COc1ccc(-n2c(CN3CCN(C)CC3)nc3ccc([N+](=O)[O-])cc3c2=O)c(OC)c1 | 1.89
COc1ccc(C(=O)CC(=O)C(=O)Nc2c(C)cccc2C)cc1 | 78.4
O=C(C1CCN(S(=O)(=O)c2ccc(Br)cc2)CC1)N1CCOCC1 | -10.1
COC(=O)c1ccc(C)c(NC(=O)Cc2ccc([N+](=O)[O-])cc2)c1 | 21.2
COc1ccc(S(=O)(=O)N2CCC(C(=O)NCCOc3ccccc3F)CC2)cc1OC | 24.4
COC(=O)COc1cccc(NC(=O)C(c2ccccc2)c2ccccc2)c1 | 3.23
CCC(=O)c1ccc(OCC(=O)Nc2ccc3c(c2)OCCO3)cc1 | 69.5
CC(=O)Oc1ccc(/C=N/NC(=O)CCSc2ccccc2)cc1 | 9.49
Cc1cc(NC(=O)CO/N=C/c2ccc3c(c2)OCO3)ccc1Br | -0.49
COc1ccc(/C=N/OCC(=O)Nc2ccc3c(c2)OCO3)c(OC)c1 | 59.9
COC(=O)N/N=C/c1cccc(OCCSc2ccc(Cl)cc2)c1 | 74.7
CC(=O)Nc1cccc(OCC(=O)Nc2ccccc2)c1 | -8.67
O=C(COc1ccccc1F)Nc1ccc2c(c1)OCCO2 | 52.5
COc1cc(OC)cc(C(=O)OCc2cc3ccccc3[nH]c2=O)c1 | -16
COc1ccc(NC(=O)/C(=C/c2cccs2)NC(=O)c2ccco2)cc1 | -0.67
Nc1cc(N)nc(SCC(=O)Nc2ccc3c(c2)OCO3)n1 | 2.02
CS(=O)(=O)Oc1ccc(/C=N/NC(=O)c2ccncc2)cc1 | 60.2
O=c1cc(-c2ccccc2)nc2nc(SCc3ccccc3)[nH]n12 | 60.3
O=C(CCn1c(=S)oc2ccccc21)Nc1ccccc1Br | -5.39
O=C(O)c1ccc2c(c1)C(=O)N(NC(=O)c1ccccc1)C2=O | -12.7
CCc1ccccc1NC(=O)COc1ccc2c(c1)OCO2 | 65.4
COC(=O)c1ccc(NC(=O)COc2ccc3c(c2)OCO3)cc1 | 79.3
CC1=C(C(=O)Nc2ccccc2C(F)(F)F)C(c2sccc2C)NC(=S)N1 (stereo unspecified) | -0.9
